# Screening results as filed in PubChem.
# IL-1B inflam inh: qHTS for Inhibitors of Inflammasome Signaling: IL-1-beta AlphaLISA Primary Screen. 360,000 compounds, 4.7% hits. activity change, % at 57.5 µM. THP-1 LPS/ATP IL-1B secretion, AlphaLISA, 16 h; hits give low values. AID 743279, 2014; in the data active = activity change below about -50%; inconclusive = mostly about -30% to -49%
#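 THP-1 cells pretreated 1 hr with compounds (up to 57.5 uM final), then stimulated with LPS (250 ng/mL final) plus ATP (1.25 mM final); secreted IL-1B measured by AlphaLISA after 16 hr, decreased signal indicating inhibition.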
# HT1080-NT tox: qHTS for induction of synthetic lethality in tumor cells producing 2HG: qHTS for the HT-1080-NT fibrosarcoma cell line | HT-1080-NT fibrosarcoma viability, CellTiter-Glo ATP luminescence, 48 h | Potency, µM (highest dose often 46.1 µM), without a hit: at the highest dose activity, negative = less viability, actives largely listed as cytotoxic | 360,000 compounds, 1.6% hits | AID 686970, 2013;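 note: NT is the 2HG producing partner of a matched IDH1 knockdown line; potency is the fitted concentration of half-maximal effect; 0% = DMSO-treated cells and -100% = media-only wells without cells; nearly all actives have a fitted effect of over 55% in size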
#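 Viability by CellTiter-Glo luminescence after 48 h compound exposure at 37C of HT-1080-NT cells (750/well, RPMI, 5% FBS). % activity scaled between DMSO wells and medium-only wells, then curve-fitted and categorized by curve class.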
# DT40 TDP1 no CPT: qHTS for Inhibitors of human tyrosyl-DNA phosphodiesterase 1 (TDP1): qHTS in cells in absence of CPT; DT40 Tdp1-/- hTDP1 cells, no CPT, ATP luminescence, 48 h; Potency, µM (doses to about 46.2 µM), for the others: at the top dose activity change, negative = growth inhibition, actives largely listed as inhibitors; 420,000 compounds, 15% hits; note: potency is the fitted concentration of half-maximal effect; nearly all actives have a fitted effect of over 55% in size
#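 A cellular qHTS used chicken DT40 cells lacking endogenous Tdp1 but carrying stably transfected human TDP1. Compounds were applied without camptothecin, and cell growth kinetics were judged by ATP-dependent luminescence after ≥48 hr.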
# HT1080 IDH1KD tx: qHTS for induction of synthetic lethality in tumor cells producing 2HG: qHTS for the HT-1080-IDH1KD cell line; HT-1080 IDH1 knockdown viability, ATP luminescence, 48 h; Potency, µM (series often up to 46.1 µM), inactives show at the highest dose activity, negative = toxicity, usual class: cytotoxic; 360,000 compounds, 2% hits; AID 686971, 2013;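 note: potency is the fitted concentration of half-maximal effect; 0% = DMSO wells and -100% = cell-free medium wells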
#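 Knockdown cells (IDH1KD HT-1080) received compounds 2 h after plating at 750 cells/well and were kept 48 h at 37 °C in 5% FBS RPMI. A CellTiter-Glo luminescence read gave % activity for curve fitting.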
# TDP1 cell CPT: qHTS for Inhibitors of human tyrosyl-DNA phosphodiesterase 1 (TDP1): qHTS in cells in presence of CPT; 420,000 compounds, 12% hits; Potency, µM (series often up to 46.2 µM), for the others: at the highest dose activity change, negative = growth inhibition, actives largely listed as inhibitors; chicken DT40 Tdp1-/-;hTDP1 cells + 20 nM CPT, ATP luminescence, 48 h; note: potency is the fitted concentration of half-maximal effect; nearly all actives have a fitted effect of over 55% in size
#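 Cell growth measured by CellTiter-Glo luminescence after a minimum 48 h, 37 C compound exposure with 20 nM CPT in Tdp1-knockout DT40 cells stably expressing hTDP1, seeded 400/well; qHTS titration format.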
# * marks the source's active call; other numbers are inactive results; ? = inconclusive; · = not tested or not shown; ! = repeats disagree. Sampled rows, rich in hits. Any-hit rate of the full collection: about 19%. Unless noted, calls come from the whole dose curve; as a rule, active = well fitted curve in the direction sought with a large enough effect; inconclusive = small, poorly fitted or top-dose-only effect, or another doubt; inactive = no such curve, though single readings can be large; an effect the other way counts as inactive or inconclusive. Unless noted, % is set by controls: 0 for no effect and ±100 for the full control effect.
SMILES,IL-1B inflam inh,HT1080-NT tox,DT40 TDP1 no CPT,HT1080 IDH1KD tx,TDP1 cell CPT
CC1(c2ccc(Cl)cc2Cl)NC(=O)N(CC(=O)Nc2ccc3[nH]c(=O)[nH]c3c2)C1=O (centres undefined),-12.4,1.6%,-8.2%,-1.3%,-0.4%
CCN(CC)c1nc2cc(OC)ccc2cc1C#N,0.8,4.0%,16.4µM*,-5.2%,20.6µM*
COCCN(C(=O)c1cccc(N2C(=O)CCC2=O)c1)c1nc(-c2ccc([N+](=O)[O-])cc2)cs1,-10.9,-14.7%,20.6µM*,-23.1%,?
COc1ccc(NC(=O)CN2CCN(c3ccccc3F)CC2)cc1,11.5,2.0%,-0.6%,2.9%,-19.8%
COc1cccc(-c2cnc(C(O)c3c(C)cccc3C)[nH]2)c1 (centres undefined),13.0,4.6%,?,6.2%,?
CCn1nccc1NC(=O)c1csc([C@H]2C[C@H](O)[C@@H](CO)O2)n1,14.1,15.2%,10.7%,12.8%,10.6%
COC(=O)c1ccc(/C=C/c2c(-c3ccsc3)oc3ccc(N4CCOCC4)cc23)cc1,37.4,2.3%,?,-0.3%,18.4µM*
CCC(C)NC(=O)c1ccc2c(c1)N=C(C)c1cc(C)ccc1S2 (centres undefined),·,·,5.17µM*,·,3.26µM*
COc1ccc(OCC2c3cc(OC)c(OC)cc3CCN2C(=O)COc2ccc(Cl)cc2Cl)cc1 (centres undefined),·,·,16.4µM*,·,?
CN1CCN(c2ccc(CNC(=O)C3(C)Cc4c(-c5ccccc5)ccnc4O3)cc2)CC1 (centres undefined),-22.0,-8.3%,20.6µM*,-16.4%,25.9µM*
Cc1ccc(-c2n[nH]c(=S)c3ccccc23)cc1,27.4,8.5%,?,-0.9%,?
CC(NC(=O)CN1C(=O)NC2(CCc3ccccc32)C1=O)c1ccccc1 (centres undefined),30.8,-0.6%,9.2%,7.8%,8.0%
CCc1ccc(NC(=O)CN(CC(=O)Nc2ccc(CC)cc2)CC(C)O)cc1 (centres undefined),-20.4,-22.9%,?,-6.1%,?
CCOC(=O)c1ccccc1NC1(c2ccc(OC)cc2)C(=O)c2ccccc2C1=O,·,·,?,·,-23.0%
COc1ccc(NC(=O)c2cc(C3CCCCN3C(=O)c3cc(C(C)(C)C)nn3C)on2)c(C)c1 (centres undefined),52.2,9.8%,20.6µM*,7.5%,?
COc1ccc(NC(=O)c2cc(C3CCCCN3C(=O)c3cc(F)ccc3C)on2)c(C)c1 (centres undefined),26.7,-0.5%,8.2µM*,-11.3%,11.6µM*
CCOc1ccc(Br)cc1C1=NN(C(C)=O)C(c2ccc([N+](=O)[O-])s2)O1 (centres undefined),-26.1,23.1µM*,8.2µM*,?,18.4µM*
CC(C)(C)OC(=O)N1CCCC(C(=O)Nc2cccc(C(=O)NCc3ccccc3)c2)C1 (centres undefined),-19.8,-0.3%,?,1.5%,?
CCn1c(SCC(=O)N2CCc3ccccc3C2)nc2c1c(=O)n(C)c(=O)n2C,51.0,13.6%,-26.1%,3.4%,23.1µM*
CCOC(=O)N1CCN(c2c(NCc3ccc(F)cc3)c(=O)c2=O)CC1,41.5,5.17µM*,3.26µM*,5.17µM*,4.11µM*
CCn1c(=O)c2c(nc3n2CC(C)CN3CCc2ccccc2)n(C)c1=O (centres undefined),-0.9,-15.0%,?,1.5%,20.6µM*
CCC(C(=O)NCCCN(CC)CC)n1ncn2c(cc3occc32)c1=O (centres undefined),·,·,-2.9%,·,11.0%
O=C(N/N=C/c1ccc(Cl)c([N+](=O)[O-])c1)c1ccc2nc[nH]c2c1,-95.7*,2.6%,-8.0%,6.8%,0.1%
CCn1c(O)c(/C=C/C=C/C=Nc2ccccc2)sc1=S,-7.3,-5.1%,25.9µM*,2.5%,?
COc1ccccc1CC(=O)NO,·,5.7%,-15.1%,16.5%,2.6%
SMILES,IL-1B inflam inh,HT1080-NT tox,DT40 TDP1 no CPT,HT1080 IDH1KD tx,TDP1 cell CPT
CC(=O)NCCNc1ncncc1-c1ccccc1CN(C)C,·,·,1.1%,·,8.9%
c1ccc(C(Cc2nc(-c3ccccn3)no2)c2ccccc2)cc1,-2.4,-9.7%,16.4µM*,-5.4%,?
Cc1ccc(=O)n(C(C(=O)NCc2ccco2)C(=O)c2ccc(F)cc2)c1 (centres undefined),10.0,2.1%,-13.9%,11.8%,-2.7%
CC(=O)NC1C(O)C[C@@](O)(C(=O)O)OC1[C@@H](O)C(O)CO (some centres undefined),·,·,-8.2%,·,-1.5%
CC1CN(CCOCCOc2ccccc2-c2ccccc2)CC(C)O1 (centres undefined),12.8,-9.8%,23.1µM*,-6.6%,?
CC(OC(=O)c1ccc2c(=O)n3c(nc2c1)CCC3)C(=O)Nc1ccc(C(N)=O)cc1 (centres undefined),-5.7,13.3%,1.5%,8.9%,2.7%
CC(C)(C)OC(=O)N1CCC(C(=O)Nc2ccc(C(=O)N3CCCCC3)cc2)CC1,0.0,9.7%,-22.2%,0.7%,-24.1%
COc1cc(C(=O)Nc2ccc3c(c2)ncn3C)cc(OC)c1OC,82.1,?,2.91µM*,?,4.11µM*
CCn1cc(C(=O)NCCC(=O)OC)c(=O)c2cc3c(cc21)OCO3,?,12.6%,-2.5%,6.2%,-2.9%
O=C(NCCN1CCOCC1)/C(=C\c1ccc(F)cc1)NC(=O)c1ccccc1,-7.8,0.3%,11.9%,4.4%,-8.2%
COc1ccc(C)cc1NC(=O)c1ccccc1N(C)S(=O)(=O)c1ccccc1,-13.9,-7.9%,20.6µM*,-9.6%,?
Cc1noc(-c2ccc(C(F)(F)F)cc2)c1NC(=O)Nc1ccc(Cl)cc1,-53.4*,?,3.66µM*,?,4.61µM*
CC(C)(C)c1ccc(C(=O)NC(=S)N2CCCCCC2)cc1,-6.1,?,13µM*,?,18.4µM*
O=C(NC1=NCCS1)c1cc(-c2ccc(-c3ccccc3)cc2)nc2ccccc12,-10.7,-7.9%,?,-24.4%,?
CCn1c(SCc2ccccc2)nnc1-c1cccs1,-21.6,-7.7%,6.51µM*,?,18.4µM*
COC(=O)[C@@]12C[C@@H](CC(=O)N3CCSCC3)C(=O)N(Cc3ccc4c(c3)OCO4)C1=CCC(C)(C)C2,-22.5,-24.7%,14.6µM*,-19.4%,?
Cc1cc(C)cc(OCC(=O)NNC(=O)CCC(=O)NCc2ccccc2)c1,11.3,-9.2%,-10.0%,-2.6%,-3.2%
COc1ccc(C(=O)/C=C2/C(=O)Nc3ccccc32)cc1OC,-81.5*,-8.9%,4.11µM*,-10.4%,16.4µM*
CCOC(=O)C1=CCC(c2cccc(Cl)c2)N(S(=O)(=O)c2ccc(C)cc2)C1 (centres undefined),34.0,-18.0%,11.6µM*,?,14.6µM*
O=C(CSc1nnc(-c2ccccc2O)n1Cc1ccccc1)NNC(=O)c1ccccc1O,0.0,-19.0%,?,-23.5%,?
Cc1onc(-c2ccccc2)c1C(=O)Nc1sc2c(c1C(N)=O)CCC2,-50.2*,-29.0%,?,-1.3%,-24.7%
